Data reported in PubChem BioAssay (NCI).
About 83,000 compounds went through this panel and 20% of them were active in at least one assay; those are over-represented in the sample as a whole.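 Treatment: one concentration, 48 hours, 96-well format. Scoring: percent growth, with anything below 10 considered active.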 Values without a mark were called inactive. The source made the active and inactive calls.

Tests used:
Assay in all cases: NCI-60 one-dose screen, 48 h (100 = growth as untreated, 0 = no growth, -100 = all killed)
Details in all cases: 10 µM unless noted
[1] = system: DU-145 prostate
[2] = system: K-562 leukemia
[3] = system: MALME-3M melanoma
[4] = system: MDA-MB-231 breast
[5] = system: RXF 393 renal
[6] = system: SF-268 CNS
[7] = system: SF-295 CNS
[8] = system: SF-539 CNS
[9] = system: UACC-257 melanoma
[10] = system: M14 melanoma

| Compound | growth [1] | growth [2] | growth [3] | growth [4] | growth [5] | growth [6] | growth [7] | growth [8] | growth [9] | growth [10] |
| --- | --- | --- | --- | --- | --- | --- | --- | --- | --- | --- |
| CCN1CCN(CCOc2ccc(CNc3ccc4nc(CCC5CCCCC5)[nH]c4c3)cc2)CC1 | 50.3% | 6.76% (active) | -88.2% (active) | -31.4% (active) | 28.2% | 54.4% | 48% | -87.1% (active) | -69.4% (active) | -76.5% (active) |
| COC(=O)c1nc(-c2ccc(C)cc2)oc1N1CCOCC1 | 98.1% | 95.6% | 115% | 105% | 89.6% | 98.1% | 99% | 95.9% | 100% | 102% |
| COc1cc(C(=O)/C=C/c2c(-c3cccs3)nc3sc(C)cn23)cc(OC)c1OC | -18.1% (active) | 7.44% (active) | -10.6% (active) | 43.3% | -35.3% (active) | 20% | 3.07% (active) | -2.02% (active) | 0.649% (active) | 1.71% (active) |
| COc1nc2ccccc2cc1/C=C1/C=C(c2ccccc2)NC1=O | 55.8% | 13.1% | 38.3% | 46.1% | 46% | 48.8% | 28.5% | 19.6% | 60.7% | 24.6% |
| CCc1ccc(Cc2cnc(NC(=O)c3cc(C)oc3C)s2)cc1 | 60.2% | 14.6% | 56% | 57.8% | 15.4% | 48.6% | 31.8% | 31.2% | 52.1% | 21.4% |
| COc1ccc(-c2csc(NC(=O)CSc3nc(C)cc(=O)[nH]3)n2)cc1 | 106% | 104% | 110% | 91.7% | 128% | 96.4% | 99.3% | 101% | 101% | 107% |
| COc1ccc(Nc2nc(Nc3cc(C)[nH]n3)c3cc(OC)c(OC)cc3n2)cc1 | -86.2% [20 µM] (active) | -10.8% [20 µM] (active) | -97.7% [20 µM] (active) | -94.2% [20 µM] (active) | -94.4% [20 µM] (active) | -66.8% [20 µM] (active) | -94.2% [20 µM] (active) | -97.2% [20 µM] (active) | -76.8% [20 µM] (active) | -75.6% [20 µM] (active) |
| COc1cc(OCc2cccc(-c3ccccc3)c2C)cc(OC)c1CN1CCCCC1C(=O)NCCOCCOCCN (stereo not given) | 65.7% | -19.8% (active) | 54.1% | 57.5% | 59% | 87% | 89.3% | 87.7% | 99.7% | -27.5% (active) |
| Oc1ccc(C2OCCO2)c2cccnc12 | 56.7% | 17.3% | 49% | 46.6% | 77% | 31.1% | 86.9% | 36% | 79.2% | 25.8% |
| N#CC1=C(N)Oc2c(ccc3cccnc23)C1c1ccccc1 (stereo not given) | 17.6% | 17.2% | 47.9% | 48.6% | 4.49% (active) | 45.2% | 18.1% | -39.6% (active) | 74.4% | 20% |
| O=S(=O)(c1ccc(NCSc2nc3ccccc3s2)cc1)c1ccc(NCSc2nc3ccccc3s2)cc1 | 106% | 77.3% | 90.5% | 86.4% | 99.1% | 97.5% | 98.6% | 103% | 94.7% | 96.1% |
| O=C(/C=C/c1cccc([N+](=O)[O-])c1)c1ccc(Nc2nc(Nc3ccc(F)cc3)nc(Nc3ccc(Cl)cc3)n2)cc1 | 106% | 70% | 105% | 92.2% | 3.04% (active) | 93.8% | 84.8% | 106% | 100% | 92.5% |
| Cc1[nH]c(C2CC(c3ccc(C(F)(F)F)c(F)c3)=NN2C)c(C)c1C(=O)NCC(F)(F)F (stereo not given) | 96.3% | 85.6% | 93.8% | 85.4% | 93.7% | 92.4% | 94.9% | 96.7% | 97.9% | 115% |
| COc1cc2c(c(OC)c1OC)C(=O)CC(c1cccc(C(=O)Nc3ccc(Br)cc3)c1)O2 (stereo not given) | 73% | 6.2% (active) | 70% | 50.8% | 66.5% | 64.2% | 63.6% | 82.8% | 74.7% | 57.7% |
| O=C(Nc1ncc(Cc2ccccc2Cl)s1)c1ccc2c(c1)OCCO2 | 9.81% (active) | 8.27% (active) | 56.6% | 23.5% | 9.52% (active) | 41.2% | 11.7% | -8.75% (active) | 53.1% | 10.3% |
| O=C1c2c(c3c4cccnc4[nH]c3c3ccc4ccccc4c23)C(=O)N1O | 54.8% | 29.7% | 63.1% | 85.9% | 47.9% | 37.6% | 91.8% | 39.6% | 76.4% | 49% |
| COc1cccc2cc(N(C)c3nc(C)nc4c3CCC4)ccc12 | 5.3% (active) | 10.4% | 57.4% | 24.8% | 44% | 25.9% | 15.3% | -0.597% (active) | 59.1% | 6.91% (active) |
| C/C(=C(\c1ccc(OCCCN(C)C)cc1)c1ccc(OC(=O)Cc2ccccc2)cc1)c1ccc(Cl)cc1 | 80.7% | 0.63% (active) | 87.6% | 68.4% | 69.7% | 77.4% | 79.1% | 82% | 91.5% | 7.02% (active) |
